# Assay results as given in PMC11062922 (Nature Chemical Biology, 2023).
# Read-outs that look alike come from different tables or passages of the source.
# Assays:
# Parameters in all cases: species or system human, MV4-11 + K-562 + COLO205 + SK-N-BE2 + OVCAR-8
# AP1G1 = conditions: read-out: apparent Kd; compound concentrations:100 nM and 1000 nM (sheet 'Samples'); n = 1
# AKT3 = conditions: read-out: apparent Kd, n = 1
# EPHB4 = conditions: read-out: apparent Kd; compound concentrations:100 nM and 1000 nM (sheet 'Samples'); n = 1
# ERCC2 = conditions: read-out: apparent Kd; compound concentrations:100 nM and 1000 nM (sheet 'Samples'); n = 1
# FER = conditions: read-out: apparent Kd; compound concentrations:100 nM and 1000 nM (sheet 'Samples'); n = 1
# PTK2B = conditions: read-out: apparent Kd; compound concentrations:100 nM and 1000 nM (sheet 'Samples'); n = 1
# TNK1 = conditions: read-out: apparent Kd; compound concentrations:100 nM and 1000 nM (sheet 'Samples'); n = 1
# TNK2 = conditions: read-out: apparent Kd; compound concentrations:100 nM and 1000 nM (sheet 'Samples'); n = 1
# ATM = conditions: read-out: apparent Kd, n = 1
# CHEK1 = conditions: read-out: apparent Kd; compound concentrations:100 nM and 1000 nM (sheet 'Samples'); n = 1
# GRK6 = conditions: read-out: apparent Kd; compound concentrations:100 nM and 1000 nM (sheet 'Samples'); n = 1
# PDGFRB = conditions: read-out: apparent Kd; compound concentrations:100 nM and 1000 nM (sheet 'Samples'); n = 1
# RET = conditions: read-out: apparent Kd; compound concentrations:100 nM and 1000 nM (sheet 'Samples'); n = 1
# RPS6KA6 = conditions: read-out: apparent Kd; compound concentrations:100 nM and 1000 nM (sheet 'Samples'); n = 1
# CDC42 = conditions: read-out: apparent Kd; compound concentrations: 100 nM and 1000 nM (sheet 'Samples'), CATDS: 0.120707875604042; n = 1
# MTOR = conditions: read-out: apparent Kd; compound concentrations: 100 nM and 1000 nM (sheet 'Samples'), CATDS: 0.13183909981737599; n = 1
# PIK3CA = conditions: read-out: apparent Kd, compound concentrations: 100 nM and 1000 nM (sheet 'Samples'), n = 1
# PIK3CD = conditions: read-out: apparent Kd, n = 1
# PKN3 = conditions: read-out: apparent Kd; compound concentrations: 100 nM and 1000 nM (sheet 'Samples'), CATDS: 0.11684999356733999; n = 1
# FLT3 = conditions: read-out: apparent Kd, compound concentrations: 100 nM and 1000 nM (sheet 'Samples'), n = 1
# MYLK3 = conditions: read-out: apparent Kd, compound concentrations: 100 nM and 1000 nM (sheet 'Samples'), n = 1
# AKT2 = conditions: read-out: apparent Kd, compound concentrations: 100 nM and 1000 nM (sheet 'Samples'), n = 1
# CDK6 = conditions: read-out: apparent Kd; compound concentrations: 100 nM and 1000 nM (sheet 'Samples'), CATDS: 0.161106478670141; n = 1
# MAP3K6 = conditions: read-out: apparent Kd; compound concentrations: 100 nM and 1000 nM (sheet 'Samples'), CATDS: 0.18139897534285501; n = 1
# TESK1 = conditions: read-out: apparent Kd; compound concentrations: 100 nM and 1000 nM (sheet 'Samples'), CATDS: 0.16638994062749099; n = 1
# FLT4 = conditions: read-out: apparent Kd, compound concentrations: 100 nM and 1000 nM (sheet 'Samples'), n = 1
# RIPK2 = conditions: read-out: apparent Kd, compound concentrations: 100 nM and 1000 nM (sheet 'Samples'), n = 1
# STK10 = conditions: read-out: apparent Kd; compound concentrations: 100 nM and 1000 nM (sheet 'Samples'), CATDS: 0.17094041462039; n = 1
# GAK = conditions: read-out: apparent Kd; compound concentrations: 100 nM and 1000 nM (sheet 'Samples'), CATDS: 0.73237388981335505; n = 1
# NLK = conditions: read-out: apparent Kd; compound concentrations: 100 nM and 1000 nM (sheet 'Samples'), CATDS: 0.15655838953280801; n = 1
# CDC42BPG = conditions: read-out: apparent Kd; compound concentrations: 100 nM and 1000 nM (sheet 'Samples'), CATDS: 9.9527078318265502E-2; n = 1
# DCTPP1 = conditions: read-out: apparent Kd; compound concentrations: 100 nM and 1000 nM (sheet 'Samples'), CATDS: 8.8490675480642905E-2; n = 1
# DDR2 = conditions: read-out: apparent Kd; compound concentrations: 100 nM and 1000 nM (sheet 'Samples'), CATDS: 8.0656162840652496E-2; n = 1
# IRAK4 = conditions: read-out: apparent Kd; compound concentrations: 100 nM and 1000 nM (sheet 'Samples'), CATDS: 7.99000406569913E-2; n = 1
# PIM2 = conditions: read-out: apparent Kd; compound concentrations: 100 nM and 1000 nM (sheet 'Samples'), CATDS: 8.1354023438197698E-2; n = 1
# PRKAG1 = conditions: read-out: apparent Kd, n = 1
# TNIK = conditions: read-out: apparent Kd; compound concentrations: 100 nM and 1000 nM (sheet 'Samples'), CATDS: 9.2286016750468006E-2; n = 1
# BMPR1B = conditions: read-out: apparent Kd; compound concentrations:100 nM and 1000 nM (sheet 'Samples'); n = 1
# DDR1 = conditions: read-out: apparent Kd; compound concentrations:100 nM and 1000 nM (sheet 'Samples'); n = 1
# IRAK3 = conditions: read-out: apparent Kd; compound concentrations:100 nM and 1000 nM (sheet 'Samples'); n = 1
# MAPK10 = conditions: read-out: apparent Kd; compound concentrations:100 nM and 1000 nM (sheet 'Samples'); n = 1
# MAPK11 = conditions: read-out: apparent Kd; compound concentrations:100 nM and 1000 nM (sheet 'Samples'); n = 1
# MAPK14 = conditions: read-out: apparent Kd; compound concentrations:100 nM and 1000 nM (sheet 'Samples'); n = 1
# MAPK8 = conditions: read-out: apparent Kd; compound concentrations:100 nM and 1000 nM (sheet 'Samples'); n = 1
# MAPK9 = conditions: read-out: apparent Kd; compound concentrations:100 nM and 1000 nM (sheet 'Samples'); n = 1
# MAPKAPK2 = conditions: read-out: apparent Kd; compound concentrations:100 nM and 1000 nM (sheet 'Samples'); n = 1
# TTN = conditions: read-out: apparent Kd; compound concentrations: 100 nM and 1000 nM (sheet 'Samples'), CATDS: 0.28618499292255201; n = 1
# MAP2K3 = conditions: read-out: apparent Kd; compound concentrations: 100 nM and 1000 nM (sheet 'Samples'), CATDS: 0.58030400025916395; n = 1
# [1] = compound concentrations:100 nM and 1000 nM (sheet 'Samples')
smiles,measurement,setting,value
COc1cccc(OC)c1C(=O)Nc1cccc(-c2nn3ccccc3c2-c2ccnc(Nc3cccc(F)c3)n2)c1 [GSK361065A],potency estimated from few doses,AP1G1,895 nM
O=C(Nc1c(F)cccc1F)c1cc(C(=O)c2ccccc2F)c[nH]1 [GSK1326180A],potency estimated from few doses,AKT3; [1],1080 nM
same,potency estimated from few doses,EPHB4,1310 nM
same,potency estimated from few doses,ERCC2,984 nM
same,potency estimated from few doses,FER,920 nM
same,potency estimated from few doses,PTK2B,1070 nM
same,potency estimated from few doses,TNK1,870 nM
same,potency estimated from few doses,TNK2,898 nM
COc1cc(Nc2cnc(C#N)c(O[C@H](C)CN(C)C)n2)ncc1-c1cnn(C)c1 [CCT244747],potency estimated from few doses,ATM; [1],179 nM
same,potency estimated from few doses,CHEK1,39.7 nM
same,potency estimated from few doses,GRK6,1230 nM
same,potency estimated from few doses,PDGFRB,1490 nM
same,potency estimated from few doses,RET,112 nM
same,potency estimated from few doses,RPS6KA6,460 nM
Fc1ccc(-c2c(-c3ccncc3)nc3n2CCS3)cc1 [SKF-86055],potency estimated from few doses,"ATM; compound concentrations: 100 nM and 1000 nM (sheet 'Samples'), CATDS: 0.230066198267698",174 nM
same,potency estimated from few doses,CDC42,940 nM
same,potency estimated from few doses,MTOR,688 nM
same,potency estimated from few doses,PIK3CA; CATDS: 0.214179011469951,201 nM
same,potency estimated from few doses,"PIK3CD; compound concentrations: 100 nM and 1000 nM (sheet 'Samples'), CATDS: 0.39108548114929897",71.3 nM
same,potency estimated from few doses,PKN3,1070 nM
Cc1cnc(N)c(/C=C/c2cncc(C(=O)NCCc3ccc(Cl)cc3Cl)c2)c1.Cl [GSK190937A],potency estimated from few doses,"ATM; compound concentrations: 100 nM and 1000 nM (sheet 'Samples'), CATDS: 1",186 nM
CS(=O)(=O)Nc1ccc(N/C=C2\C(=O)Nc3ccccc32)cc1 [GW278681X],potency estimated from few doses,"AKT3; compound concentrations: 100 nM and 1000 nM (sheet 'Samples'), CATDS: 0.228798391958558",1780 nM
same,potency estimated from few doses,FLT3; CATDS: 0.41420685455441397,358 nM
same,potency estimated from few doses,MYLK3; CATDS: 0.45144948525054202,306 nM
CC(C)(C)c1ccc(C(=O)Nc2cn3cc(-c4cccnc4)ccc3n2)cc1 [TPKI-58],potency estimated from few doses,AKT2; CATDS: 0.161552341020717,1950 nM
same,potency estimated from few doses,CDK6,1970 nM
same,potency estimated from few doses,MAP3K6,1390 nM
same,potency estimated from few doses,PIK3CA; CATDS: 0.92567597438095595,17.7 nM
same,potency estimated from few doses,TESK1,1790 nM
CCS(=O)(=O)c1ccc(OC)c(Nc2nccc(N(C)c3ccc4c(C)n[nH]c4c3)n2)c1.Cl [GW654652C],potency estimated from few doses,"ATM; compound concentrations: 100 nM and 1000 nM (sheet 'Samples'), CATDS: 0.41438416433349501",228 nM
same,potency estimated from few doses,FLT4; CATDS: 0.192292703568538,1430 nM
same,potency estimated from few doses,RIPK2; CATDS: 0.39426216370123801,249 nM
same,potency estimated from few doses,STK10,2280 nM
COc1cc(Nc2ccnc3ccc(Br)cc23)cc(OC)c1OC [CA93.0],potency estimated from few doses,"ATM; compound concentrations: 100 nM and 1000 nM (sheet 'Samples'), CATDS: 0.26072592490086599",205 nM
same,potency estimated from few doses,GAK,22.7 nM
same,potency estimated from few doses,NLK,1500 nM
same,potency estimated from few doses,RIPK2; CATDS: 0.226668000101196,311 nM
NS(=O)(=O)c1cccc(N/C=C2\C(=O)Nc3ccccc32)c1 [GW275616X],potency estimated from few doses,"ATM; compound concentrations: 100 nM and 1000 nM (sheet 'Samples'), CATDS: 0.21008347624398099",294 nM
same,potency estimated from few doses,CDC42BPG,1200 nM
same,potency estimated from few doses,DCTPP1,1600 nM
same,potency estimated from few doses,DDR2,2060 nM
same,potency estimated from few doses,FLT3; CATDS: 8.7421379442902306E-2,1650 nM
same,potency estimated from few doses,IRAK4,2110 nM
same,potency estimated from few doses,MYLK3; CATDS: 0.35041871443296002,137 nM
same,potency estimated from few doses,PIM2,2010 nM
same,potency estimated from few doses,"PRKAG1; compound concentrations: 100 nM and 1000 nM (sheet 'Samples'), CATDS: 8.6524001120503097E-2",1690 nM
same,potency estimated from few doses,TNIK,1440 nM
CCn1c(=O)c(Oc2ccc(F)cc2F)cc2cnc(NC3CCOCC3)nc21 [RO4367438-000],potency estimated from few doses,ATM; [1],238 nM
same,potency estimated from few doses,BMPR1B,867 nM
same,potency estimated from few doses,DDR1,1510 nM
same,potency estimated from few doses,IRAK3,1240 nM
same,potency estimated from few doses,MAPK10,45.1 nM
same,potency estimated from few doses,MAPK11,89.8 nM
same,potency estimated from few doses,MAPK14,2.49 nM
same,potency estimated from few doses,MAPK8,153 nM
same,potency estimated from few doses,MAPK9,46.5 nM
same,potency estimated from few doses,MAPKAPK2,8.81 nM
same,potency estimated from few doses,PIK3CD; [1],13.5 nM
same,potency estimated from few doses,PRKAG1; [1],128 nM
CCN(CC)S(=O)(=O)c1ccc(OC)c(Nc2ncc(-c3ccccc3)o2)c1 [GW572401X],potency estimated from few doses,"ATM; compound concentrations: 100 nM and 1000 nM (sheet 'Samples'), CATDS: 0.38559803360956002",233 nM
same,potency estimated from few doses,FLT4; CATDS: 0.25804604622039201,495 nM
same,potency estimated from few doses,MYLK3; CATDS: 0.16564230425287901,1940 nM
same,potency estimated from few doses,TTN,399 nM
Nc1c(C(=O)c2ccc(C#CCN3CCOCC3)cc2)cnn1-c1ccc(F)cc1 [RO1153136-000],potency estimated from few doses,AKT2; CATDS: 0.43921962783060797,2590 nM
same,potency estimated from few doses,MAP2K3,1470 nM
